From the supplement of paper PMC8728848
The entries come from a sample that favours the strongest signals as a whole.

Assays:
Experiment in all cases: glycan array binding signal (z-score within array); higher = stronger binding
Details in all cases: glycan notation: IUPAC condensed, linker removed
GalNAc(b1-3)GlcNAc = molecular target: GalNAc(b1-3)GlcNAc
Outline: (§1)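 The Consortium for Functional Glycomics database supplied 3228 glycan arrays, of which those lacking an available protein sequence were dropped. The binding signal, a within-array Z-score, was averaged across arrays of the same protein sequence and across linkers. Negative scores can be read as non-binding.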

[1] = molecular target: Glc(a1-6)Glc(a1-6)Glc(a1-6)Glc
Outline: as §1

[2] = molecular target: GlcNAc(a1-4)Gal(b1-3)GlcNAc
Outline: as §1

[3] = molecular target: GlcNAc(b1-2)Man(a1-3)[GlcNAc(b1-2)Man(a1-6)]Man(b1-4)GlcNAc(b1-4)[Fuc(a1-6)]GlcNAc
Outline: as §1

[4] = molecular target: GlcNAc(b1-3)Gal(b1-4)GlcNAc(b1-3)Gal(b1-4)GlcNAc(b1-3)Gal(b1-4)GlcNAc(b1-3)Gal(b1-4)GlcNAc(b1-2)Man(a1-3)[GlcNAc(b1-3)Gal(b1-4)GlcNAc(b1-3)Gal(b1-4)GlcNAc(b1-3)Gal(b1-4)GlcNAc(b1-3)Gal(b1-4)GlcNAc(b1-2)Man(a1-6)]Man(b1-4)GlcNAc(b1-4)[Fuc(a1-6)]GlcNAc
Outline: as §1

[5] = molecular target: GlcNAc(b1-4)GlcNAc(b1-4)GlcNAc
Outline: as §1

[6] = molecular target: GlcNAc(b1-4)GlcNAc(b1-4)GlcNAc(b1-4)GlcNAc(b1-4)GlcNAc
Outline: as §1

[7] = molecular target: GlcNAc(b1-6)Gal(b1-4)GlcNAc
Outline: as §1

GlcNAc(b1-6)GalNAc = molecular target: GlcNAc(b1-6)GalNAc
Outline: as §1

[8] = molecular target: Neu5Ac(a2-3)Gal(b1-3)GalNAc
Outline: as §1

[9] = molecular target: Neu5Ac(a2-3)Gal(b1-3)GalNAc(b1-4)[Neu5Ac(a2-3)]Gal(b1-4)Glc
Outline: as §1

[10] = molecular target: Neu5Ac(a2-3)Gal(b1-4)GlcNAc(b1-2)Man
Outline: as §1

[11] = molecular target: Neu5Ac(a2-3)Gal(b1-4)GlcNAc(b1-2)Man(a1-3)[Neu5Ac(a2-3)Gal(b1-4)GlcNAc(b1-2)Man(a1-6)]Man(b1-4)GlcNAc(b1-4)[Fuc(a1-6)]GlcNAc
Outline: as §1

[12] = molecular target: Neu5Ac(a2-3)Gal(b1-4)GlcNAc(b1-2)[Neu5Ac(a2-3)Gal(b1-4)GlcNAc(b1-4)]Man(a1-3)[GlcNAc(b1-4)][Neu5Ac(a2-3)Gal(b1-4)GlcNAc(b1-2)[Neu5Ac(a2-3)Gal(b1-4)GlcNAc(b1-6)]Man(a1-6)]Man(b1-4)GlcNAc(b1-4)GlcNAc
Outline: as §1

[13] = molecular target: Neu5Ac(a2-3)Gal(b1-4)GlcNAc(b1-3)Gal(b1-4)GlcNAc(b1-2)Man(a1-3)[Neu5Ac(a2-3)Gal(b1-4)GlcNAc(b1-3)Gal(b1-4)GlcNAc(b1-2)Man(a1-6)]Man(b1-4)GlcNAc(b1-4)GlcNAc
Outline: as §1

[14] = molecular target: Neu5Ac(a2-3)Gal(b1-4)[Fuc(a1-3)]GlcNAc(b1-2)Man
Outline: as §1

[15] = molecular target: Neu5Ac(a2-3)Gal6S(b1-4)GlcNAc
Outline: as §1

[16] = molecular target: Neu5Ac(a2-6)Gal(b1-4)GlcNAc(b1-2)Man(a1-3)[GlcNAc(b1-2)Man(a1-6)]Man(b1-4)GlcNAc(b1-4)GlcNAc
Outline: as §1

[17] = molecular target: Neu5Ac(a2-6)Gal(b1-4)GlcNAc(b1-3)Gal(b1-4)GlcNAc(b1-2)Man(a1-3)[Neu5Ac(a2-6)Gal(b1-4)GlcNAc(b1-3)Gal(b1-4)GlcNAc(b1-2)Man(a1-6)]GalNAc
Outline: as §1

[18] = molecular target: Neu5Ac(a2-6)Gal(b1-4)GlcNAc(b1-3)Gal(b1-4)GlcNAc(b1-3)GalNAc
Outline: as §1

[19] = molecular target: Neu5Ac(a2-6)Gal(b1-4)GlcNAc(b1-3)Gal(b1-4)GlcNAc(b1-6)[Gal(b1-3)]GalNAc
Outline: as §1

[20] = molecular target: Neu5Ac(a2-6)Gal(b1-4)GlcNAc(b1-3)Gal(b1-4)[Fuc(a1-3)]GlcNAc(b1-3)Gal(b1-4)[Fuc(a1-3)]GlcNAc
Outline: as §1

[21] = molecular target: Neu5Ac(a2-6)GlcNAc(b1-4)GlcNAc(b1-4)GlcNAc
Outline: as §1

[22] = molecular target: Neu5Ac(a2-8)Neu5Ac(a2-3)Gal(b1-4)GlcNAc
Outline: as §1

[23] = molecular target: Neu5Ac(a2-8)Neu5Ac(a2-3)[Gal(b1-3)GalNAc(b1-4)]Gal(b1-4)Glc
Outline: as §1

[24] = molecular target: Neu5Ac(a2-8)Neu5Gc(a2-3)Gal(b1-4)GlcNAc
Outline: as §1

[25] = molecular target: Neu5Ac9Ac(a2-3)Gal(b1-3)GlcNAc
Outline: as §1

[26] = molecular target: Neu5Gc(a2-8)Neu5Gc(a2-3)Gal(b1-4)GlcNAc(b1-3)Gal(b1-4)GlcNAc
Outline: as §1

B1: PX9937D-bvu-500-26-500 (Bacteroides vulgatus) (protein)
chain: DPVSDITDLNYWKTPEQFDSFVFGLHSRFRSHSWNMFLLGEARSDVFGGIPFGGEATQGMERFPYNTLNAENPGISGFGDLYQNINQMNLFISRTLHTDVLTESARNYYLGQVYGLRAYYMYQLYRSWGDVVFTEEPSLGFEVGKLAKAATPAAEIFEQVKKDIESSLSYFGSDYTIKEKKSLWSKAATLMLKADVYLWSAHRDGGEGDARTAKNALVDIQNNISRSNLDLMDTYQGVFAYDNKGNKEIIFTIHNELFEYNLWNGNNDLFPQADYLGKFYNADGTLINTSVENNFGIMRLMVKLENFKKFLPGDTRRDVTLKDVYNKVENGKLELVGVYPHKYWGVMNGSTRVRCDDYPIYRYSDLLLMLAEAKVLLGEDPATEINRVRRRAFGDAYDASTVGFPNQEVDKRPADAVLQERLFEFMLEGKRWYDLRRFGDSYVLDYTPAEPARLLWPINQGALTNNPLLKQTVGY
glycan array binding signal (z-score) (GalNAc(b1-3)GlcNAc): -0.418
glycan array binding signal (z-score) [1]: -0.405
glycan array binding signal (z-score) [2]: -0.056
glycan array binding signal (z-score) [3]: -0.178
glycan array binding signal (z-score) [4]: -0.298
glycan array binding signal (z-score) [5]: -0.41
glycan array binding signal (z-score) [6]: -0.558
glycan array binding signal (z-score) [7]: 0.08
glycan array binding signal (z-score) (GlcNAc(b1-6)GalNAc): 0.455
glycan array binding signal (z-score) [8]: -0.219
glycan array binding signal (z-score) [9]: -0.308
glycan array binding signal (z-score) [10]: -0.574
glycan array binding signal (z-score) [11]: -0.13
glycan array binding signal (z-score) [12]: -0.306
glycan array binding signal (z-score) [13]: 0.163
glycan array binding signal (z-score) [14]: 0.114
glycan array binding signal (z-score) [15]: -0.307
glycan array binding signal (z-score) [16]: -0.121
glycan array binding signal (z-score) [17]: 4.23
glycan array binding signal (z-score) [18]: -0.414
glycan array binding signal (z-score) [19]: 0.256
glycan array binding signal (z-score) [20]: 0.021
glycan array binding signal (z-score) [21]: 0.037
glycan array binding signal (z-score) [22]: -0.636
glycan array binding signal (z-score) [23]: -0.284
glycan array binding signal (z-score) [24]: 10.6
glycan array binding signal (z-score) [25]: -0.36
glycan array binding signal (z-score) [26]: -0.056
